# Screening results (PubChem)
# NS1 inh – qHTS Assay for Inhibitors of Influenza NS1 Protein Function; Potency, µM (titrated, usually from 46.1 µM), without a hit: at the highest dose activity, positive = more growth; hit rate 0.4% among 270,000; AID 2326, 2010; calls by dose curve; note: potency is the fitted concentration of half-maximal effect; actives are rising curves; nearly all actives have a fitted effect of over 50% in size
#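 OD600 was taken as the measure of yeast growth restored by compound in an NS1-expressing S. cerevisiae strain. Cells had been washed out of glucose medium and diluted 1:100 into galactose -URA medium, pH 6.0.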
# AmpC detergent – qHTS Inhibitors of AmpC Beta-Lactamase (assay with detergent); P00811; AmpC hydrolysis of nitrocefin, absorbance 480 nm, 0.01% Triton; Potency, µM (series often up to 114 µM), for the others: at the top dose activity change, negative = inhibition, usual class: inhibitors; hit rate 0.041% among 370,000; AID 485294, 2010;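 note: potency is the fitted concentration of half-maximal effect; 0% = no-compound wells and -100% = no-enzyme wells; nearly all actives have a fitted effect of over 25% in size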
# Target sequence (P00811 whole entry, looked up): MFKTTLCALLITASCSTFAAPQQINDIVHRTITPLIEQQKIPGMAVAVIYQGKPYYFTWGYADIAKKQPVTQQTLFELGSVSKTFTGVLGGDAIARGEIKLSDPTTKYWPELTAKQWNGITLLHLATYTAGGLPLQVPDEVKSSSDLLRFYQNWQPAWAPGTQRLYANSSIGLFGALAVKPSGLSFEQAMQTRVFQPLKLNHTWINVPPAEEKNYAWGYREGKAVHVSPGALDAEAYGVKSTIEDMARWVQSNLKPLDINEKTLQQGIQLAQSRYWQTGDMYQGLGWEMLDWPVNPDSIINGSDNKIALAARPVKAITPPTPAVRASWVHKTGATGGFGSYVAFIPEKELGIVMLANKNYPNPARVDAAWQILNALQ
#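 20 mM phosphate pH 7.0 + 0.01% (detergent screen) or 0.0001% Triton X-100; 5.3 nM AmpC reagent; cpd preinc 15 min RT; nitrocefin (800 uM stock) to start; A480 q20 s × 4 min; Activity was normalised to no-enzyme and no-compound control wells.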
# CHX counter – Cycloheximide Counterscreen for Small Molecule Inhibitors of Shiga Toxin; cell reporter, cycloheximide protein synthesis inhibition counterscreen; max response, %; hit rate 12% among 300,000; AID 2314, 2010; in the data active = max response mostly above about 13%, no sharp cut-off; inactive = mostly below about 14%; note: read at 38.3 µM for the half of the compounds with a filed dose; 0% is about no effect
# AmpC inh no detg – qHTS Inhibitors of AmpC Beta-Lactamase (assay without detergent); hit rate 0.52% among 330,000; AmpC nitrocefin hydrolysis, absorbance 480 nm, 0.0001% Triton; Potency, µM (top dose mostly 57.1 µM), without a hit: top-dose activity change, negative = inhibition, usual class: inhibitors; AID 485341, 2010;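 note: potency is the fitted concentration of half-maximal effect; plate controls were no compound for no effect and no enzyme for full effect; nearly all actives have a fitted effect of over 20% in size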
#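 20 mM phosphate pH 7.0 + 0.01% (detergent screen) or 0.0001% Triton X-100; 5.3 nM AmpC reagent; cpd preinc 15 min RT; nitrocefin (800 uM stock) to start; A480 q20 s × 4 min; Activity was normalised to no-enzyme and no-compound control wells.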
# Shiga inhibitor – A qHTS for Small Molecule Inhibitors of Shiga Toxin. AID 2315, 2010. hit rate 9.2% among 290,000. inhibition, % at 38.7 µM. Vero cells, Shiga toxin protein synthesis inhibition reporter; in the data active = inhibition mostly above about 28%, no sharp cut-off; inactive = mostly below about 43%; note: 0% is about no effect
# * = called active by the depositor; ? = inconclusive; · = no result given; [ ] = remark or other dose. This is one part of a sample in which hits are shown more often than they occur. Unless noted, calls come from the whole dose curve; as a rule, active = well fitted curve in the direction sought with a large enough effect; inconclusive = small, poorly fitted or top-dose-only effect, or another doubt; inactive = no such curve, though single readings can be large; an effect the other way counts as inactive or inconclusive.
SMILES,NS1 inh,AmpC detergent,CHX counter,AmpC inh no detg,Shiga inhibitor
C=CCOC(=O)c1sc(NC(=O)c2ccco2)nc1C,-29%,?,28*,-21%,128*
Cc1ccnc(NC(=O)c2ccc(Br)s2)c1,-6%,0%,70*,-29%,90*
CCN(c1ccc(NC(=O)COC(=O)c2ccc(C)s2)cc1)C(C)C,·,-5%,19*,-40%,9
CCCCCCCCOc1c(OC)cc(/C=C/C(=O)N2CCN(c3ccc(C)c(C)c3)CC2)cc1OC,·,·,5,·,19
C[C@H](CO)N1C[C@H](C)[C@@H](CN(C)C(=O)Nc2ccc(C(F)(F)F)cc2)Oc2ccc(NC(=O)Cn3cnnn3)cc2C1=O,·,·,·,101%,·
CC1Cc2ccccc2N1C(=O)COc1ccc2c(c1)OCO2 (stereo not drawn),·,3%,34*,-18%,74*
Cc1ccc(NN=C2c3ccccc3-c3ccccc32)cc1,-3%,?,48*,11µM*,70*
COc1ccc(OC)c(CN(CCN2CCOCC2)C(=O)Nc2ccccc2)c1,-14%,-7%,9,-13%,43*
O=C(/C=C/c1cccs1)Nc1cccc(NC(=O)/C=C/c2cccs2)n1,22%,2%,40*,-57%,90*
COc1cc2c(cc1NC(=O)COC(=O)CNS(=O)(=O)c1ccc(C)cc1)oc1ccccc12,-15%,-11%,24*,-17%,83
CC=CC1=C(C(=O)O)N2C(=O)[C@H](NC(=O)[C@H](N)c3ccc(O)cc3)[C@@H]2SC1,·,·,-3,·,-10
O=C(NCc1ccccc1Cl)C1CCCN(C(=O)c2cnn(-c3ccc(F)cc3)c2-n2cccc2)C1 (stereo not drawn),·,-6%,·,·,·
O=C(CCn1cccn1)Nc1ccc2c(c1)OCCO2,-3%,0%,57*,-18%,92*
CCOC(=O)CNC(=O)CSc1nnc(NC(=O)c2ccccc2Cl)s1,1%,-1%,29*,-15%,59*
NC(N)=NC[C@H](N)C(=O)O,-3%,·,·,·,·
Cc1cccc(CCN=c2c([N+](=O)[O-])nn(-c3ccccc3)n2O)c1,·,-1%,12,-1%,12
Cc1ccc(-c2nn(-c3ccccc3)cc2/C=N/NC(=O)c2ccncc2)o1,·,-7%,65*,-24%[11.4 µM],58*
CCOc1ccc(/C=N/NC(=O)Nc2ccccc2)cc1,-4%,-5%,41*,-4%,69*
COc1ccc(-c2cc(C(=O)NCC3CCCO3)on2)cc1OC (stereo not drawn),-13%,?,3,-5%,-5
Cc1nn(-c2ccccc2)c(OC(=O)c2ccccc2F)c1S(=O)(=O)c1ccccc1,·,-6%,·,·,·
COc1cc(C(C)=O)ccc1Oc1ncnc2c1cnn2-c1cccc(Cl)c1,7%,-4%,2,-48%,-46
c1ccc(-c2cnc(-c3ccccc3)nc2)cc1,0%,-3%,69*,-17%,88*
O=C(O)CCCC[C@@H]1CCSS1,-27%,·,-2,·,11
Cc1ccc(/C=N/NC(=O)CSc2nc3ccccc3[nH]2)o1,4%,-5%,18*,-40%,21
Clc1ccccc1OCCSc1nnc(-c2cccs2)o1,·,3%,·,·,·
SMILES,NS1 inh,AmpC detergent,CHX counter,AmpC inh no detg,Shiga inhibitor
CC1(C)S[C@@H]2[C@H](C(=O)O)N=C(Cc3ccccc3)N2[C@H]1C(=O)O,-5%,·,·,·,·
O=C(CCc1nc2ccccc2c(=O)[nH]1)NCc1cccc(Cl)c1,5%,0%,1,-16%,-6
O=CN1CCN(C(=O)c2cc3cc(Cl)ccc3[nH]2)CC1,16%,-7%,-1,-12%,·
Cc1ccc(C(=O)NCc2ccco2)cc1,0%,-5%,18*,-1%,37
O=C(Nc1ccc(-c2cn3ccsc3n2)cc1)C1COc2ccccc2O1 (stereo not drawn),-18%,?,18,16µM*,56
O=C(Nc1ccc2snnc2c1)N1CCSCC1,15%,-2%,9,-13%,20
Cc1ccc(-c2nc(N/N=C/c3cccc([N+](=O)[O-])c3)c3ccccc3n2)cc1,-6%,2%,1,-44%,-6
O=C(CCl)Nc1nc(-c2ccco2)c(-c2ccco2)s1,-28%,-11%,8,-25%,11
O=C(/C=C/c1ccccc1Cl)NCCc1ccc(F)cc1,-17%,0%,24*,-26%,93*
O=C1c2cccc3c(N4CCCCC4)ccc(c23)C(=O)N1CCO,-66%,4%,42*,22%,76
COC(=O)/C=C/CSC1=N/C(=C/c2ccc(-n3cncn3)cc2)C(=O)N1,?,?,10,0%,63
Nc1cc(C(=O)OCC(=O)N2CCCC2)ccc1Cl,?,-4%,31*,-22%,50*
Cc1cc(-c2ccccc2)nc(N/N=C/c2ccc(O)cc2O)n1,-84%,0%,23*,-30%,91*
Cc1ccc(/C=C2/CCc3c([nH]c4ccccc34)C2=O)cc1,3%,-7%,29*,-42%,52*
COc1ccccc1Nc1nc(N)nc(CSC(=S)N2CCC(C)CC2)n1,?,0%,43*,-15%,31
CCCCN(C(=O)NC(=O)Nc1nc2ccc(OC)cc2s1)S(C)(=O)=O,-1%,1%,53*,-19%,48*
CCOc1cc(/C=C/c2ccc3cccc([N+](=O)[O-])c3n2)cc(Cl)c1O,7%,-10%,11*,-17%,22
Fc1ccccc1OCCSc1ncnc2nc[nH]c12,-3%,-7%,36*,-3%,76*
O=c1c2sccc2nc(SCc2ccc([N+](=O)[O-])cc2)n1Cc1ccccn1,12%,-8%,26*,-10%,62*
NS(=O)(=O)c1cc2c(cc1Cl)NC(c1ccccc1OCC(=O)O)NS2(=O)=O (stereo not drawn),-11%,-10%,-1,-8%,22
COc1ccc(C2C=C3CNS(=O)(=O)C3CC2OC(=O)c2cccc(C)c2)cc1 (stereo not drawn),·,·,-6,·,-8
COc1ccc(N(C)C(=O)c2cn(C)c(=O)c3cc(OC)c(OC)cc23)cc1,2%,2%,-1,2%,-5
CCC(=O)NC(=S)Nc1cccc(NC(=O)c2ccccc2)c1,4%,2%,-1,-37%,-9
CCOC(=O)C1CCCN(Cc2ccc(OC)c(OCc3ccccc3)c2)C1 (stereo not drawn),-12%,?,-2,-1%,-5
Cc1ccc(NC(=O)C2Oc3ccccc3OC2C)cc1 (stereo not drawn),-18%,3%,15*,-16%,19
CCOC(=O)c1cccc(NC(=O)c2cn(-c3cccc(OC)c3)c(=O)c3ccccc23)c1,·,16%,·,·,·
CC1=NN(C(N)=S)C(=O)C1N=Nc1cccc(Cl)c1C (stereo not drawn),-40%,-13%,26*,-23%,37*
COc1cccc(NC(=O)Cn2cc(C(=O)C3CC3)c3ccccc32)c1,·,?,·,28µM*,·
COc1ccccc1C(=O)NC(CCSC)C(=O)NC1CCCCCC1 (stereo not drawn),-5%,0%,5,-5%,-14
